Data: the supplement of paper PMC10849652
Of roughly 7,900 targets only a part is listed; those with a hit were picked by preference. About 0.6% of all pairs of compound and target were hits.

What was measured:
Test in all cases: log2 fold change, soluble protein after heating vs DMSO (PISA); higher = thermal stabilisation; K562 cells, 10 uM, 30 min; active = over 0.2 and 3.5 SD of the protein, either way, in both replicates (recomputed)
[1] = compound: C1=CC=C(C=C1)[C@H](COC2=CC3=C(C=C2)NC(=O)N3)NC(=O)C4=CC=CN(C4=O)CC5=CC(=C(C=C5)F)F
In short: (§1)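 Quantification of soluble protein used TMTpro 16plex LC-MS/MS, with channel sums equalised. Samples were the supernatant after 21,000xg for 90 min of pooled aliquots from K562 cells (2×10^6 cells/mL) treated with 10 μM compound for 30 min, heated for 3 min over 48°C-58°C, and extracted in PBS with 0.5% NP-40 at 4°C. Values, from duplicates, describe thermal stability against control samples on a log2 fold-change scale.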

[2] = compound: CC1=C(SC2=C1C(=N[C@H](C3=NN=C(N32)C)CC(=O)N)C4=CC=C(C=C4)Cl)C
In short: as §1

[3] = compound: CC1=C2C(=CC=C1)N=C(N(C2=O)C3=CC=CC=C3C)CN4C=NC5=C(N=CN=C54)N
In short: as §1

[4] = compound: Cc1sc2c(c1C)C(c1ccc(Cl)cc1)=N[C@@H](CC(=O)OC(C)(C)C)c1nnc(C)n1-2
In short: as §1

[5] = compound: c1ccc([C@@H]2C[C@H]2NC2CCNCC2)cc1
In short: as §1

Measured: log2 fold change

PAK1 isoform 2 (UniProt Q13153)
Chain of UniProt Q13153 (Q13153 whole entry, looked up): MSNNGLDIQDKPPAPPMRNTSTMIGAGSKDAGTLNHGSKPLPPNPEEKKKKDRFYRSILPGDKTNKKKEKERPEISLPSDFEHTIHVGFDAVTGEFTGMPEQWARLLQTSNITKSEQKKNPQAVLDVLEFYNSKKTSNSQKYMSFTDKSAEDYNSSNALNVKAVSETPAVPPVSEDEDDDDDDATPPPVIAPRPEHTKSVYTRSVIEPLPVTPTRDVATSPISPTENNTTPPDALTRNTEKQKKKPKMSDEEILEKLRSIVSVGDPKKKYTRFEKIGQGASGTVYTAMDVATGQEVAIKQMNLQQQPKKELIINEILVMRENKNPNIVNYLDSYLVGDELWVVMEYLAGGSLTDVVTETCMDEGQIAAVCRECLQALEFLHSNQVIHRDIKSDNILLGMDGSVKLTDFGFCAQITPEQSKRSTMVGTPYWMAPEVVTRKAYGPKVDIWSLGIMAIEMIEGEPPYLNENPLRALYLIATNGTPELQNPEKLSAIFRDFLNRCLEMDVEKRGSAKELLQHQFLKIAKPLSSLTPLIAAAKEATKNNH
inactive: [1] -0.152 | [2] 0.097 | [3] -0.113 | [4] -0.02 | [5] -0.092

OGFR (UniProt Q9NZT2)
inactive: [1] -0.016 | [2] -0.057 | [3] 0.016 | [4] 0.095 | [5] -0.046

MRPL34 (UniProt Q9BQ48)
inactive: [1] 0 | [2] -0.154 | [3] -0.073 | [4] 0.058 | [5] -0.051

NUDCD2 (UniProt Q8WVJ2)
inactive: [1] -0.037 | [2] 0.113 | [3] 0.099 | [4] 0.017 | [5] 0.037

MUL1 (UniProt Q969V5)
inactive: [1] -0.002 | [2] 0.006 | [3] 0.044 | [4] -0.107 | [5] 0.02

NIBAN1 (UniProt Q9BZQ8)
inactive: [1] -0.017 | [2] 0.015 | [3] 0.056 | [4] 0.028 | [5] 0.03

NUCKS1 (UniProt Q9H1E3)
inactive: [1] 0.044 | [2] -0.053 | [3] 0.032 | [4] -0.029 | [5] -0.007

NUP210 (UniProt Q8TEM1)
Chain of UniProt Q8TEM1 (Q8TEM1 whole entry, looked up): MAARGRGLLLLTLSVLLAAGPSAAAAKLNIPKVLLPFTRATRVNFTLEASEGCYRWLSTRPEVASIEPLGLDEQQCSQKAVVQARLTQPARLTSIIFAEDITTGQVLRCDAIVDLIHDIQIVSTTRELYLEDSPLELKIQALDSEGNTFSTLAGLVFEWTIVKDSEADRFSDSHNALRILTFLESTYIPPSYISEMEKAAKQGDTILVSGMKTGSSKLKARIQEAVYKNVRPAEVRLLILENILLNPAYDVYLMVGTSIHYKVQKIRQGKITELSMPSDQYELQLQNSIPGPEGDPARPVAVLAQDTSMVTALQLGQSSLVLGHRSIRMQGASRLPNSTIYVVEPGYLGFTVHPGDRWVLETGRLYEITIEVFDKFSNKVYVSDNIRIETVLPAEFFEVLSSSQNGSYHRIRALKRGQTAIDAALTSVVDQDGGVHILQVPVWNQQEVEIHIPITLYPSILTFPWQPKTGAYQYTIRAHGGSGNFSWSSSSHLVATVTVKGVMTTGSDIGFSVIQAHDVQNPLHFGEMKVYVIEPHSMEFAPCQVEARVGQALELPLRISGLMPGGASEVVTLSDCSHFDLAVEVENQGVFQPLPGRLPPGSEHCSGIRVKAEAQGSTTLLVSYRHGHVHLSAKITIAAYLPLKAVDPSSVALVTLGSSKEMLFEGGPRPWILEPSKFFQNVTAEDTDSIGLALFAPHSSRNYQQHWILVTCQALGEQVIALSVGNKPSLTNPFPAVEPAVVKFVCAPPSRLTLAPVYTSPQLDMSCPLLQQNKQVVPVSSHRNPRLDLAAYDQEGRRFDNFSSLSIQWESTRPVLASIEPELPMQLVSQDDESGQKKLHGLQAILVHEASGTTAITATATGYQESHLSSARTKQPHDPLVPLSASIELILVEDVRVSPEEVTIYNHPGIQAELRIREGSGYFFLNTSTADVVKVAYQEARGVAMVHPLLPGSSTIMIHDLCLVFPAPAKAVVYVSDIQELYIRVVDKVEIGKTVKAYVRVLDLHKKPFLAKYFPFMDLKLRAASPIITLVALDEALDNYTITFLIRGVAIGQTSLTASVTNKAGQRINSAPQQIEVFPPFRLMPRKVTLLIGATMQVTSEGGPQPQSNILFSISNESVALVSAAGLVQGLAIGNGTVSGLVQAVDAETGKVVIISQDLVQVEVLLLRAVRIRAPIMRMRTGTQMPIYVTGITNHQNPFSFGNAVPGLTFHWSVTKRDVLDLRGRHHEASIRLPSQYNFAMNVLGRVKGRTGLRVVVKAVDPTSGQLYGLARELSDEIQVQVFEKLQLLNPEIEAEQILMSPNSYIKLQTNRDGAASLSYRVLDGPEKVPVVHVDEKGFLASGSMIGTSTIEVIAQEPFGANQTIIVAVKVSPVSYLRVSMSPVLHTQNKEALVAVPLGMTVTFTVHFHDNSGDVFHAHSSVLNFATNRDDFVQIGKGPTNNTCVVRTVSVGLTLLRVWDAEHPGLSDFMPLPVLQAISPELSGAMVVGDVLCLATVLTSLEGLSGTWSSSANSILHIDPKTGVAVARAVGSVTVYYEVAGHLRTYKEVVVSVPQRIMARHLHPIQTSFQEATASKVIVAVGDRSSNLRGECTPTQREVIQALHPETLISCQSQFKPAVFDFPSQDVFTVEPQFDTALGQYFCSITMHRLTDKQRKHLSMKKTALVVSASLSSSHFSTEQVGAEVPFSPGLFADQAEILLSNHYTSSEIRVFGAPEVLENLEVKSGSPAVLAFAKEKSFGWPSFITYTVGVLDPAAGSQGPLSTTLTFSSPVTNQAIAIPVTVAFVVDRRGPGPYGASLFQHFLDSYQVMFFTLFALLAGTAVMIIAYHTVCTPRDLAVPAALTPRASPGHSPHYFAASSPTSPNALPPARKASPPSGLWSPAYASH
inactive: [1] -0.083 | [2] 0.059 | [3] 0.037 | [4] -0.013 | [5] -0.028

MTHFD1 (UniProt P11586)
inactive: [1] -0.059 | [2] 0.024 | [3] 0.018 | [4] -0.013 | [5] -0.019

NDUFA7 (UniProt M0R0N0)
inactive: [1] -0.091 | [3] 0.23

NOP56 (UniProt O00567)
inactive: [1] 0.045 | [2] -0.289 | [3] -0.281 | [4] 0.154 | [5] 0.024

ORC5 (UniProt O43913)
Chain of UniProt O43913 (O43913 whole entry, looked up): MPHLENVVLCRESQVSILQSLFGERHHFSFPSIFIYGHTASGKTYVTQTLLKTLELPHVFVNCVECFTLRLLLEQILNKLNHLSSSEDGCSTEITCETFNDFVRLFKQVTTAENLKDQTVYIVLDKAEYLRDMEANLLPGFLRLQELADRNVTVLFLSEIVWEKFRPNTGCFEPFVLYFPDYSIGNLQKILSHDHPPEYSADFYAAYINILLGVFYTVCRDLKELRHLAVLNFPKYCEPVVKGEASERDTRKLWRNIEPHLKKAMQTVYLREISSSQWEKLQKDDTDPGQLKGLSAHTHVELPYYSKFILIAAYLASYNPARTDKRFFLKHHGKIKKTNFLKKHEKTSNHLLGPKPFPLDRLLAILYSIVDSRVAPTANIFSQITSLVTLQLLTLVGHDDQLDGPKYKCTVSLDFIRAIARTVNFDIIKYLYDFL
inactive: [1] -0.081 | [2] 0.02 | [3] 0.144 | [4] -0.016 | [5] -0.044

MRM2 (UniProt Q9UI43)
inactive: [2] 0.021 | [3] 0.071 | [4] 0 | [5] -0.052

NUDT7 (UniProt P0C024)
inactive: [1] -0.077 | [4] -0.047

MOB2 isoform 3 (UniProt Q70IA6)
inactive: [1] -0.015 | [2] 0.129 | [4] 0.067 | [5] -0.096

MITF (UniProt O75030)
inactive: [3] -0.059

NA, A0A2R8Y3M9
inactive: [1] -0.093 | [2] -0.069 | [5] 0.161

OSBPL3 (UniProt Q9H4L5)
inactive: [2] -0.077 | [3] -0.035 | [4] 0.292 | [5] 0.14

NOB1 (UniProt Q9ULX3)
Chain of UniProt Q9ULX3 (Q9ULX3 whole entry, looked up): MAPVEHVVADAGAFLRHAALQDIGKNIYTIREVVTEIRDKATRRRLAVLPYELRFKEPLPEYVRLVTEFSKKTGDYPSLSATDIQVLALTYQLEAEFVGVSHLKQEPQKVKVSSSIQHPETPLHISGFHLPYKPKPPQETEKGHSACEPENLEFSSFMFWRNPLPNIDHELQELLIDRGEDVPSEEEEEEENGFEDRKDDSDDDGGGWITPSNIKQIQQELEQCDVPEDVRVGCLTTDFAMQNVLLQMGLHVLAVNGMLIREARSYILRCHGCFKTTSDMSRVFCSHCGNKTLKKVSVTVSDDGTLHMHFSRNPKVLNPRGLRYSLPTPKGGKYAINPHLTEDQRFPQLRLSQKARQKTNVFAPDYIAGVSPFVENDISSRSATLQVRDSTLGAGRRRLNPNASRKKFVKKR
inactive: [1] -0.048 | [2] -0.033 | [3] 0.048 | [4] 0.067 | [5] -0.06

MRPS26 (UniProt Q9BYN8)
inactive: [1] -0.075 | [2] 0.061 | [3] -0.012 | [4] -0.009 | [5] 0.013

OXR1 isoform 2 (UniProt Q8N573)
inactive: [2] 0.126 | [3] 0.025 | [4] -0.035 | [5] -0.101

OPHN1 (UniProt O60890)
inactive: [1] -0.209 | [2] 0.033 | [4] 0.008 | [5] 0.07

MSANTD2 (UniProt Q6P1R3)
inactive: [3] 0.06 | [4] 0.028

NDUFS7 (UniProt O75251)
inactive: [1] 0 | [2] 0.062 | [3] 0.015 | [4] -0.051 | [5] -0.022

NECTIN2 isoform 2 (UniProt Q92692)
inactive: [1] 0.179 | [3] -0.03

MON1A (UniProt Q86VX9)
inactive: [1] 0.1 | [4] -0.071

MLX (UniProt Q9UH92)
inactive: [1] -0.055 | [2] 0.032 | [4] 0.093 | [5] -0.011

NA, A0A1W2PSA9
inactive: [2] -0.046 | [4] 0.006 | [5] 0.104

MPHOSPH8 isoform 2 (UniProt Q99549)
inactive: [2] -0.064 | [3] -0.009 | [4] 0.089 | [5] 0.061

NUMBL (UniProt Q9Y6R0)
Chain of UniProt Q9Y6R0 (Q9Y6R0 whole entry, looked up): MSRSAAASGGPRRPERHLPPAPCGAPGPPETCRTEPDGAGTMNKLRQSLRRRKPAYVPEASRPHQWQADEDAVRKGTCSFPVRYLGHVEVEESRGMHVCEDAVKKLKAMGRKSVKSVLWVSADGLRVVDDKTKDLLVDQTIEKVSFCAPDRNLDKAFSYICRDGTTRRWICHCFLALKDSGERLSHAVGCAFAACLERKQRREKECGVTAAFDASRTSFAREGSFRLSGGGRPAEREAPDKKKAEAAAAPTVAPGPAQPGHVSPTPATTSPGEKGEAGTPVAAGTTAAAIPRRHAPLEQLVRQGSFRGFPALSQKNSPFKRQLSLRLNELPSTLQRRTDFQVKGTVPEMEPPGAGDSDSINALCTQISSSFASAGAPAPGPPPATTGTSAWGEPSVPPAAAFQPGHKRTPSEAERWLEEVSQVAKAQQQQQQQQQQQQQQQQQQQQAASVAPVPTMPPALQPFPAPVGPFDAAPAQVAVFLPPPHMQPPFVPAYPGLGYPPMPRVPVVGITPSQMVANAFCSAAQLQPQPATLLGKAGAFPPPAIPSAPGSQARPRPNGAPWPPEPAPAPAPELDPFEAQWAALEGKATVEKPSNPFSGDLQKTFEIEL
inactive: [1] -0.058 | [2] -0.084 | [3] 0.009 | [5] -0.009

NUDT6 (UniProt P53370)
inactive: [2] 0.073 | [3] 0.34 | [4] -0.023 | [5] -0.212

OSBPL2 (UniProt Q9H1P3)
inactive: [2] -0.583 | [5] -0.09

OXR1 (UniProt Q8N573)
inactive: [1] -0.021 | [2] 0.026 | [3] 0.039 | [4] -0.041 | [5] -0.069

MYH10 isoform 3 (UniProt P35580)
inactive: [1] -0.003 | [2] 0.043 | [3] 0.056 | [4] -0.023 | [5] -0.013

MYO19 (UniProt Q96H55)
Chain of UniProt Q96H55 (Q96H55 whole entry, looked up): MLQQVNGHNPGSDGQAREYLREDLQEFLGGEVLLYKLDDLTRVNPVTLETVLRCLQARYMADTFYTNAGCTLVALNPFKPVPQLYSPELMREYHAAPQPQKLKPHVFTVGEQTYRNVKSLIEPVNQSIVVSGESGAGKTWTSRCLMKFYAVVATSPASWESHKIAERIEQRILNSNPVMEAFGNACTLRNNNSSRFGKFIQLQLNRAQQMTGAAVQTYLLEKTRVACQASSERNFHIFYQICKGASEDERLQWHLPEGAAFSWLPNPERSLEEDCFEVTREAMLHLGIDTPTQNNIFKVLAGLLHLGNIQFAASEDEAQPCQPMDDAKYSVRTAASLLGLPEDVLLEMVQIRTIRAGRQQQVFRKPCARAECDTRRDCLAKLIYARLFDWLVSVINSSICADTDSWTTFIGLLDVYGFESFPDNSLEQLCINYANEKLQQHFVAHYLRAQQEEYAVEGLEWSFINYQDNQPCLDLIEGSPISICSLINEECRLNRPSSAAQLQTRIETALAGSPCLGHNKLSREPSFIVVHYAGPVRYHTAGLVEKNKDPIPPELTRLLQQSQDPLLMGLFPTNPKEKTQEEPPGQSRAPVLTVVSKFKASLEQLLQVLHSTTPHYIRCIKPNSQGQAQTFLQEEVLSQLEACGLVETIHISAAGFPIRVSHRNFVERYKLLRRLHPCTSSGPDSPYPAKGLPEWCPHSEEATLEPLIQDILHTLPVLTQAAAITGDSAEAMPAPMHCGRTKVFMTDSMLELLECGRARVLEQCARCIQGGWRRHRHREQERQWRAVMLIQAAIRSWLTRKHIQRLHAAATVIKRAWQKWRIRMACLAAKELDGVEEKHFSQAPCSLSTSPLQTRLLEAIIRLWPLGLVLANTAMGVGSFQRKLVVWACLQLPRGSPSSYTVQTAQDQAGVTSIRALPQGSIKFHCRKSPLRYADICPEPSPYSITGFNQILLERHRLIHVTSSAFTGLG
inactive: [1] -0.07 | [2] 0.016 | [3] 0.146 | [5] 0.088

NELFCD (UniProt Q8IXH7)
inactive: [1] -0.022 | [2] 0.155 | [3] 0.214 | [5] 0.034

NDUFB10 (UniProt O96000)
inactive: [1] 0.048 | [2] 0.009 | [3] 0.06 | [4] -0.031 | [5] 0.002

NAGPA (UniProt Q9UK23)
inactive: [1] 0.179 | [2] -0.048 | [4] -0.004 | [5] 0.061

NOLC1 isoform 3 (UniProt Q14978)
inactive: [2] 0.007 | [5] -0.021

NAP1L1 (UniProt B7Z9C2)
inactive: [1] 0.003 | [3] 0.134

NEK3 (UniProt P51956)
inactive: [2] 0.204 | [3] 0.053 | [4] -0.032 | [5] -0.094

NNT (UniProt Q13423)
inactive: [1] -0.014 | [2] 0.091 | [3] 0.044 | [4] -0.028 | [5] 0

MLH1 (UniProt P40692)
inactive: [1] 0.192 | [2] 0.007 | [4] -0.109 | [5] -0.065

NDUFS8 (UniProt O00217)
Chain of UniProt O00217 (O00217 whole entry, looked up): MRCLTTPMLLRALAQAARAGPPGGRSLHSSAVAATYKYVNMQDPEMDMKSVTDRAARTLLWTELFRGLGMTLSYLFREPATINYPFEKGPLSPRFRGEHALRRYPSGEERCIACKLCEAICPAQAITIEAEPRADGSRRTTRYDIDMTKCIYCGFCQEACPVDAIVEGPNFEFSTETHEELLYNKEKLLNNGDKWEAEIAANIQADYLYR
inactive: [1] -0.049 | [2] 0.1 | [3] 0.082 | [4] -0.023 | [5] -0.02

MSL1 (UniProt Q68DK7)
inactive: [1] 0.083 | [3] 0.17

NEDD4L (UniProt Q96PU5)
inactive: [1] 0.014 | [2] 0.038 | [3] 0.039 | [4] 0.054 | [5] 0.027

NOP58 (UniProt Q9Y2X3)
inactive: [1] 0.039 | [2] -0.151 | [3] -0.063 | [4] 0.068 | [5] 0.031
